POLI inh: qHTS for Inhibitors of Polymerase Iota | Potency, µM (highest dose often 115 µM), hits mostly inhibitors | DNA polymerase iota (Homo sapiens), Q9UNA4 | AID 588590, 2011 | Pol iota fluorescent replication assay, 10 min | 1% of 390,000 active
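Fluorescent replication assay read twice, at 0 min and 10 min after adding 50 nM (final) substrate. Enzyme (10 nM) and compounds were first incubated 15 min at room temperature; enzyme-free buffer wells were negative controls.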
Pol beta inh: qHTS Assay for Inhibitors of DNA Polymerase Beta. Potency, µM (doses to about 114 µM), most hits filed as inhibitors. AID 485314, 2010. Pol beta primer extension/strand displacement, fluorescence kinetic. 1.3% of 340,000 active. P06746
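Values derive from four-parameter Hill fits of normalized kinetic data: reads at 0 and 10 min following addition of 50 nM substrate to 10 nM Pol beta preincubated 15 min with compound.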
L3MBTL1 inh: qHTS Assay for the Inhibitors of L3MBTL1; AlphaScreen L3MBTL1–H3K9me1 peptide binding; 0.66% of 230,000 active; Potency, µM (highest dose often 57.1 µM), actives largely listed as inhibitors; further: nearly all actives have a fitted effect of over 60% in size
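AlphaScreen proximity signal between nickel-chelate acceptor and streptavidin donor beads (final 10 ug/mL) reports binding of 50 nM L3MBTL1 to 75 nM biotin-H3 K9me1 peptide; complex incubated with compounds 30 min at room temperature; cefsulodin titration as control.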
Pol kappa inh-1: qHTS for Inhibitors of Polymerase Kappa; purified Pol kappa, fluorescent DNA synthesis assay, 10 min; Potency, µM (doses to about 107 µM), hits mostly inhibitors; AID 588579, 2011; 0.53% of 400,000 active
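Kinetic fluorescence screen: compound preincubated 15 min RT with 10 nM enzyme; 50 nM substrate (final) initiates; reads at 0/10 min.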
APE1 inh: qHTS Assay for Inhibitors of the Human Apurinic/apyrimidinic Endonuclease 1 (APE1); Potency, µM (top dose mostly 65.8 µM), actives largely listed as inhibitors; AID 2517, 2012; recombinant APE1, TAMRA/BHQ-2 abasic DNA cleavage fluorescence; 0.35% of 350,000 active; DNA repair nuclease/redox regulator APEX1 (Homo sapiens), P27695; further: nearly all actives have a fitted effect of over 55% in size
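Compound pre-exposure to 0.75 nM APE1, 15 min at ambient temperature. Reaction initiated with 50 nM TAMRA/BHQ-2 THF substrate, read immediately in kinetic mode, 525 nm excitation, 598 nm emission.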
Pol eta inh-1: qHTS for Inhibitors of Polymerase Eta; Potency, µM (doses to about 114 µM), most hits filed as inhibitors; recombinant Pol eta, fluorescent DNA replication assay; 1.2% of 390,000 active
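Pol eta at 10 nM preincubated with compounds 15 min at room temperature; reaction started with fluorescent substrate (50 nM final) and read kinetically at 0 and 10 min.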
Pol kappa inh-2: qHTS for Inhibitors of Polymerase Kappa: Confirmatory Assay for Cherry-picked Compounds | shares compounds with Pol eta inh-1 | purified Pol-kappa, fluorescent strand-displacement substrate | Potency, µM, most hits filed as inhibitors | 76% of 920 active | AID 720501, 2013
Pol eta inh-2: qHTS for Inhibitors of Polymerase Eta: Confirmatory Assay for Cherry-picked Compounds; Potency, µM, actives largely listed as inhibitors; AID 720502, 2013; 64% of 2,600 active; Pol eta primer extension, TAMRA/BHQ fluorescence, 10 min; shares compounds with Pol eta inh-1
A number is an active result. A selection: hits, their analogues and other compounds. The true share with any hit is near 2.5%. The call rests on the fitted dose curve; in most records, active means well fitted curve in the direction sought with a large enough effect; inconclusive means small, poorly fitted or top-dose-only effect, or another doubt; inactive means no such curve, though single readings can be large; an effect the other way counts as inactive or inconclusive.

For CCOc1ccc(NC(=O)CN(C)C(=O)c2ccccc2-n2cnnn2)cc1OCC the results were POLI inh inactive, L3MBTL1 inh inactive, Pol kappa inh-1 inactive, APE1 inh inactive and Pol eta inh-1 inactive.
For Cc1cc(OCC(=O)OCC(=O)N2CCCc3ccccc32)ccc1Cl the results were Pol eta inh-1 inactive.
Screening COc1ccc(/C=c2\sc3nc(-c4ccccc4OC)nn3c2=O)c(OC)c1 returned POLI inh inactive, Pol beta inh inactive, L3MBTL1 inh inactive, Pol kappa inh-1 inactive, APE1 inh inactive and Pol eta inh-1 inconclusive.
For Cc1cc(NS(=O)(=O)c2ccc(NC(=O)c3cc4c(=O)n5ccccc5nc4s3)cc2)nc(C)n1 the results were POLI inh 50.1µM, Pol beta inh inconclusive, L3MBTL1 inh inactive, Pol kappa inh-1 89.1µM, APE1 inh inconclusive, Pol eta inh-1 20µM and Pol eta inh-2 60.1.
`Cc1cccc(N2CC(C(=O)Nc3nnc(SCC(=O)Nc4nccs4)s3)CC2=O)c1` (stereo not drawn) gave POLI inh inactive, Pol beta inh inconclusive, L3MBTL1 inh inactive, Pol kappa inh-1 inactive, APE1 inh inactive and Pol eta inh-1 inconclusive.
For CCc1ccc(NC(=O)C2=CC(c3cccs3)=NS(=O)(=O)N2C)cc1 the results were POLI inh inactive, Pol beta inh inactive, L3MBTL1 inh inactive, Pol kappa inh-1 inactive, APE1 inh inactive and Pol eta inh-1 inactive.
CC(=O)n1cc(N(C(=O)CCl)c2ccccc2)c2ccccc21 was read as POLI inh inactive, Pol beta inh inactive, L3MBTL1 inh inactive, Pol kappa inh-1 inactive, APE1 inh inactive, Pol eta inh-1 14µM and Pol eta inh-2 43.
O=C(O)c1cc(N/N=C/c2ccc(N3CCOCC3)cc2)ccc1Cl was read as POLI inh inconclusive, Pol beta inh inconclusive, L3MBTL1 inh inactive, Pol kappa inh-1 inconclusive, APE1 inh inconclusive, Pol eta inh-1 50µM and Pol eta inh-2 85.
Screening O=C(CCl)N1N=C(c2ccco2)CC1c1ccco1 (stereo not drawn) returned POLI inh 3.2µM, Pol beta inh 25µM, Pol kappa inh-1 22µM, APE1 inh inactive, Pol eta inh-1 10µM and Pol eta inh-2 60.
`CN1CCN(C(=O)CCN2C(=O)c3ccccc3S2(=O)=O)CC1` gave POLI inh inactive, L3MBTL1 inh inactive, Pol kappa inh-1 inactive, APE1 inh inactive and Pol eta inh-1 inactive.
CC(C)C[C@H]1CNC(=S)N1CC1CCCN1C[C@H](CC(C)C)N1C[C@H](CC(C)C)N(CC2CCCCCC2)C1=S (stereo partly drawn) was read as POLI inh inactive, Pol kappa inh-1 inactive and Pol eta inh-1 inactive.
For COCCCNC(=O)c1cc(S(=O)(=O)N2CCC3(CC2)OCCO3)ccc1F the results were Pol eta inh-1 inactive.
CC(=O)COC(=O)C1CCN(S(=O)(=O)c2cc([N+](=O)[O-])ccc2Cl)CC1 was read as POLI inh inconclusive, Pol beta inh 28µM, L3MBTL1 inh 28µM, Pol kappa inh-1 inconclusive, APE1 inh inconclusive, Pol eta inh-1 32µM and Pol eta inh-2 inconclusive.
`CCOC(=O)NC1(Nc2ccc(C)cc2)Oc2ccccc2O1` gave POLI inh inconclusive, Pol beta inh inactive, L3MBTL1 inh inactive, Pol kappa inh-1 inactive, APE1 inh inactive and Pol eta inh-1 inactive.
For O=C1c2ccccc2C(=O)c2c(O)c(O)cc(O)c21 the results were POLI inh 79µM, L3MBTL1 inh inconclusive, Pol kappa inh-1 50µM, APE1 inh 19µM, Pol eta inh-1 32µM, Pol kappa inh-2 75 and Pol eta inh-2 43.
`CC(=O)OCC1=C(C(=O)O)N2C(=O)C(NC(=O)c3ccc(COc4cccc(Cl)c4Cl)o3)C2SC1` (stereo not drawn) gave POLI inh 22µM, Pol beta inh 22µM, L3MBTL1 inh inconclusive, Pol kappa inh-1 inconclusive, APE1 inh inactive, Pol eta inh-1 22µM and Pol eta inh-2 76.
Screening COC(=O)c1cc(NC(=O)c2ccc3c(c2)NC(=O)c2ccccc2S3)cc(C(=O)OC)c1 returned POLI inh inconclusive, Pol beta inh 6.3µM, L3MBTL1 inh inconclusive, Pol kappa inh-1 inactive, APE1 inh inactive, Pol eta inh-1 50µM, Pol kappa inh-2 9.5 and Pol eta inh-2 inconclusive.
For O=C1C=C(c2ccc(-c3ccccc3)cc2)C[C@@H](c2ccc3c(c2)OCO3)C1 the results were POLI inh inactive, L3MBTL1 inh inactive, Pol kappa inh-1 inactive, APE1 inh inactive and Pol eta inh-1 inactive.
Screening O=C(NCC1CCN(c2ccc(S(=O)(=O)N3CCOCC3)cc2)CC1)c1cccc(Cl)c1 returned POLI inh inactive, Pol beta inh inactive, Pol kappa inh-1 inactive, APE1 inh inactive and Pol eta inh-1 inactive.
OCCCNc1c2ccccc2nc2ccccc12 was read as POLI inh 22.4µM, Pol beta inh 17.8µM, Pol kappa inh-1 79.4µM, APE1 inh 16.8µM, Pol eta inh-1 inactive and Pol kappa inh-2 inconclusive.
Cc1cccn2c(=O)c3cc(C#N)c(=NC(=O)c4ccco4)n(Cc4ccco4)c3nc12 was read as POLI inh inconclusive, Pol beta inh 14.1µM, L3MBTL1 inh inactive, Pol kappa inh-1 inconclusive, APE1 inh inactive, Pol eta inh-1 inconclusive and Pol eta inh-2 inconclusive.
Screening O=C(O)C1CN(c2nc(Cl)ccc2[N+](=O)[O-])C1 returned POLI inh inactive, Pol beta inh 35µM, L3MBTL1 inh inconclusive, Pol kappa inh-1 inactive, APE1 inh inconclusive, Pol eta inh-1 20µM, Pol kappa inh-2 67 and Pol eta inh-2 30.
CCN(CC(=O)Nc1c(F)cccc1F)C(=O)C1CCN(S(=O)(=O)c2ccccc2C(=O)OC)CC1 was read as POLI inh inconclusive, Pol kappa inh-1 inconclusive and Pol eta inh-1 inactive.
`Cc1ccc(C(=O)N2CCCCC2)cc1NC(=O)c1nsc2ccccc12` gave POLI inh inactive, Pol beta inh inconclusive, Pol kappa inh-1 inactive and Pol eta inh-1 inactive.
